Source: PubChem BioAssay (NCI)
Compounds without any hit were thinned out: in the full panel of roughly 79,000, 15% have a hit. Calls of active or inactive are those of the source. Cut-off read from the data, not from the text of the source: active = growth inhibition above about 70%; inactive = the rest.

Experiments:
[1] = NCI Yeast Anticancer Drug Screen. Data for the rad52 strain (AID 147);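 note: 0% = growth of vehicle-treated control cultures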; settings: S. cerevisiae rad52 mutant growth inhibition, stronger effect = higher value
In short: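 Screen used a yeast mutant impaired in DNA repair. After compound exposure, growth was measured. Values reflect inhibition compared with vehicle-treated cells.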

[2] = NCI Yeast Anticancer Drug Screen. Data for the wt1 strain (AID 149);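 note: 0% = growth of vehicle-treated wt1 cultures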; settings: S. cerevisiae wt1 strain (SPY 50644) growth inhibition, stronger effect = higher value
In short: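 Yeast wt1 strain exposed to compounds; growth inhibition measured relative to vehicle-treated controls.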

[3] = NCI Yeast Anticancer Drug Screen. Data for the rad50EPP+ strain (AID 151);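 note: 0% = growth of vehicle-treated control cultures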; settings: S. cerevisiae rad50 mutant strain, stronger effect = higher value
In short: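 Exposing the rad50EPP+ strain to each compound, growth was compared with vehicle-only cultures to give inhibition.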

[4] = NCI Yeast Anticancer Drug Screen. Data for the mgt1 strain (AID 153); settings: S. cerevisiae mgt1 mutant growth inhibition, stronger effect = higher value
In short: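 Genetically defined yeast (mgt1) treated with compound; inhibition of growth expressed against vehicle-treated controls.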

[5] = NCI Yeast Anticancer Drug Screen. Data for the rad50 strain (AID 155);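 note: 0% = growth of vehicle-only cultures of the same strain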; settings: S. cerevisiae rad50 strain growth inhibition, stronger effect = higher value
In short: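 Yeast carrying a defined DNA repair defect were exposed to test compounds, and growth was compared with vehicle-treated controls to give percent inhibition.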

[6] = NCI Yeast Anticancer Drug Screen. Data for the mec2-1 strain (AID 157); settings: S. cerevisiae mec2-1 strain, stronger effect = higher value
In short: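 Readout is yeast growth inhibition, normalised to vehicle-treated controls, in the mec2-1 strain exposed to compound.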

[7] = NCI Yeast Anticancer Drug Screen. Data for the rad14 strain (AID 159);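 note: 0% = growth of vehicle-treated control cultures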; settings: S. cerevisiae rad14 strain growth inhibition, stronger effect = higher value
In short: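 Yeast cells carrying a defined DNA-repair defect were exposed to compounds, and growth inhibition was calculated relative to vehicle-treated control cultures.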

[8] = NCI Yeast Anticancer Drug Screen. Data for the sgs1 mgt1 strain (AID 161);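 note: 0% = growth of cultures given vehicle only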; settings: S. cerevisiae sgs1 mgt1 strain, stronger effect = higher value
In short: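 Yeast cells carrying a defined DNA-repair defect were exposed to test compounds. Growth inhibition was measured relative to vehicle-treated controls.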

[9] = NCI Yeast Anticancer Drug Screen. Data for the CLN2oe strain (AID 163);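 note: 0% = growth of vehicle-only control cultures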; settings: S. cerevisiae CLN2oe strain, stronger effect = higher value
In short: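 Values reflect how much compound exposure reduced yeast growth, referenced to vehicle-exposed cells. Assay organism is a strain with a defined genetic change affecting cell-cycle control.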

[10] = NCI Yeast Anticancer Drug Screen. Data for the cln2 rad14 strain (AID 165);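 note: 0% = growth equal to vehicle treated cultures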; settings: S. cerevisiae cln2 rad14 strain, stronger effect = higher value
In short: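 Relative to vehicle controls, growth inhibition of compound-treated cln2 rad14 yeast was recorded.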

[11] = NCI Yeast Anticancer Drug Screen. Data for the bub3 strain (AID 167); settings: S. cerevisiae bub3 mutant strain, stronger effect = higher value
In short: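 Compounds were applied to a genetically altered yeast strain carrying a cell-cycle control defect. Growth inhibition was scored against vehicle-treated controls.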

[12] = NCI Yeast Anticancer Drug Screen. Data for the wt2 strain (AID 169);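 note: 0% = growth of vehicle-treated yeast cultures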; settings: S. cerevisiae wt2 strain growth inhibition, stronger effect = higher value
In short: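 Values express reduction in yeast growth under compound treatment, referenced to vehicle-treated cells.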

[13] = NCI Yeast Anticancer Drug Screen. Data for the mlh1 strain (AID 171);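 note: 0% = growth of vehicle-treated control cultures of the same strain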; settings: S. cerevisiae mlh1 strain growth inhibition, stronger effect = higher value
In short: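 Steps: expose the defined-mutant yeast strain to compound; expose a parallel culture to vehicle; measure growth; express compound effect as inhibition relative to the vehicle culture.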

[14] = NCI Yeast Anticancer Drug Screen. Data for the sgs1 strain (AID 173);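 note: 0% = growth of vehicle-only control cultures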; settings: S. cerevisiae sgs1 mutant, stronger effect = higher value
In short: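 Treat defined-mutant yeast with compound; measure growth; calculate inhibition relative to vehicle-treated cells.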

[15] = NCI Yeast Anticancer Drug Screen. Data for the mlh1 rad18 strain (AID 175); settings: S. cerevisiae mlh1 rad18 strain growth inhibition, stronger effect = higher value
In short: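 Test agents were incubated with a yeast strain of defined genotype (DNA damage repair defect). Inhibition of growth was derived by comparison with vehicle-exposed cultures.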

[16] = NCI Yeast Anticancer Drug Screen. Data for the rad18 strain (AID 177); settings: S. cerevisiae rad18 mutant growth inhibition, stronger effect = higher value
In short: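 A genetically defined yeast mutant impaired in DNA damage repair was treated with test compounds, then its growth was measured against cultures receiving vehicle alone.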

[17] = at 5.0 µM (retest, dose inferred, filed as 0.5)
[18] = at 50.0 µM (retest, dose inferred, filed as 5.0)

Measured: growth inhibition

CCCCCCNCCCNc1c2ccccc2nc2cccc([N+](=O)[O-])c12
inactive: [1]; at 1.2 µM 43% | [2]; at 1.2 µM -2% | [2]; at 3.7 µM 0% | [2]; at 11.0 µM 8% | [2]; at 33.0 µM 59% | [3]; at 1.2 µM -1% | [3]; at 3.7 µM 5% | [3]; at 11.0 µM 26% | [3]; at 33.0 µM 67% | [4]; at 1.2 µM -4% | [4]; at 3.7 µM -4% | [4]; at 11.0 µM 11% | [5]; at 1.2 µM 24% | [5]; at 3.7 µM 64% | [5]; [17] 69% | [6]; at 1.2 µM 4% | [6]; at 3.7 µM 40% | [6]; [17] 15% | [7]; at 1.2 µM 23% | [9]; at 1.2 µM -6% | [9]; at 3.7 µM -6% | [9]; at 11.0 µM -5% | [9]; at 33.0 µM 29% | [11]; at 1.2 µM -10% | [11]; at 3.7 µM -16% | [11]; [17] -42% | [11]; at 11.0 µM -12% | [11]; at 33.0 µM 15% | [11]; at 50.0 µM 43.9% | [12]; at 1.2 µM -1% | [12]; at 3.7 µM 0% | [12]; at 11.0 µM 5% | [12]; at 33.0 µM 31% | [13]; at 1.2 µM 2% | [13]; at 3.7 µM 9% | [13]; at 11.0 µM 35% | [14]; at 1.2 µM 62%
active: [1]; at 3.7 µM 80% | [1]; at 11.0 µM 92% | [1]; at 33.0 µM 95% | [1]; at 100.0 µM 95% | [2]; at 100.0 µM 92% | [3]; at 100.0 µM 94% | [4]; at 33.0 µM 78% | [4]; at 100.0 µM 94% | [5]; at 11.0 µM 90% | [5]; at 33.0 µM 94% | [5]; [18] 98% | [5]; at 50.0 µM 83.3% | [5]; at 100.0 µM 96% | [6]; at 11.0 µM 94% | [6]; at 33.0 µM 97% | [6]; [18] 99% | [6]; at 50.0 µM 88.1% | [6]; at 100.0 µM 97% | [7]; at 3.7 µM 86% | [7]; at 11.0 µM 98% | [7]; at 33.0 µM 98% | [7]; at 100.0 µM 97% | [8]; [17] 84% | [8]; [18] 97% | [8]; at 50.0 µM 74.3% | [9]; at 100.0 µM 93% | [10]; [17] 80% | [10]; [18] 99% | [10]; at 50.0 µM 85.4% | [11]; [18] 98% | [11]; at 100.0 µM 98% | [12]; at 100.0 µM 96% | [13]; at 33.0 µM 89% | [13]; at 100.0 µM 94% | [14]; at 3.7 µM 80% | [14]; at 11.0 µM 90% | [14]; at 33.0 µM 93% | [14]; at 100.0 µM 95% | [15]; [17] 76% | [15]; [18] 98% | [15]; at 50.0 µM 78.5% | [16]; at 1.2 µM 93% | [16]; at 3.7 µM 95% | [16]; at 11.0 µM 96% | [16]; at 33.0 µM 96% | [16]; at 100.0 µM 95%

O=C1c2ccccc2-c2ccc(N=Cc3ccccc3)cc21
inactive: [1]; at 1.2 µM -6% | [1]; at 3.7 µM -8% | [1]; at 11.0 µM 10% | [1]; at 33.0 µM 68% | [2]; at 1.2 µM 1% | [2]; at 3.7 µM 8% | [2]; at 11.0 µM 14% | [2]; at 33.0 µM 27% | [2]; at 100.0 µM 69% | [3]; at 1.2 µM -2% | [3]; at 3.7 µM 24% | [3]; at 11.0 µM 34% | [4]; at 1.2 µM -4% | [4]; at 3.7 µM -2% | [4]; at 11.0 µM -5% | [4]; at 33.0 µM -1% | [4]; at 100.0 µM 58% | [5]; at 1.2 µM -14% | [5]; at 3.7 µM -11% | [5]; [17] 8% | [5]; at 11.0 µM 26% | [5]; at 33.0 µM 66% | [5]; [18] 51% | [6]; at 1.2 µM -4% | [6]; at 3.7 µM -2% | [6]; [17] 4% | [6]; at 11.0 µM -3% | [6]; at 33.0 µM 2% | [6]; [18] 21% | [6]; at 50.0 µM 5% | [6]; at 100.0 µM 24% | [7]; at 1.2 µM 3% | [7]; at 3.7 µM 2% | [7]; at 11.0 µM 3% | [7]; at 33.0 µM 18% | [7]; at 100.0 µM 45% | [8]; [17] 5% | [8]; [18] 27% | [8]; at 50.0 µM 36.9% | [9]; at 1.2 µM -7% | [9]; at 3.7 µM -11% | [9]; at 11.0 µM -13% | [9]; at 33.0 µM -8% | [9]; at 100.0 µM 24% | [10]; [17] -2% | [10]; [18] 9% | [10]; at 50.0 µM 6.45% | [11]; at 1.2 µM -6% | [11]; at 3.7 µM -3% | [11]; [17] 0% | [11]; at 11.0 µM -1% | [11]; at 33.0 µM 9% | [11]; [18] 18% | [11]; at 50.0 µM 31.6% | [11]; at 100.0 µM 54% | [12]; at 1.2 µM 5% | [12]; at 3.7 µM 6% | [12]; at 11.0 µM 18% | [12]; at 33.0 µM 51% | [13]; at 1.2 µM -2% | [13]; at 3.7 µM -8% | [13]; at 11.0 µM -5% | [13]; at 33.0 µM 23% | [14]; at 1.2 µM -13% | [14]; at 3.7 µM -11% | [14]; at 11.0 µM -4% | [14]; at 33.0 µM 19% | [15]; [17] -12% | [15]; [18] 46% | [15]; at 50.0 µM 56.5% | [16]; at 1.2 µM -10% | [16]; at 3.7 µM -8% | [16]; at 11.0 µM -4% | [16]; at 33.0 µM 12%
active: [1]; at 100.0 µM 96% | [3]; at 33.0 µM 87% | [3]; at 100.0 µM 97% | [5]; at 50.0 µM 82.5% | [5]; at 100.0 µM 96% | [12]; at 100.0 µM 92% | [13]; at 100.0 µM 79% | [14]; at 100.0 µM 86% | [16]; at 100.0 µM 84%
